# PubChem BioAssay (EPA / NIEHS)
# A structure can be active in one record and inactive in another. The source made the active and inactive calls. The calls were made as follows: active = hit-call score of the fitted dose curve at least 0.9, where 1 is the maximum; inactive = score below 0.9.
# Experiments:
# [1] = read-out: Interleukin-8 (IL8), CXCL8 (gene 3576); experiment: BSK_IMphg_IL8: BioMAP Diversity Plus: IMphg Assay for Interleukin-8 (IL8) Biomarker Activity (AID 2284277); details: primary human endothelial cells with macrophages
# Method: BSK_IMphg is a cell-based, multiplexed-readout assay that uses venular endothelial cells and macrophages, a human vascular primary cell, with measurements taken at 24 hours after chemical dosing in a microplate: 96-well plate.BSK_IMphg_IL8 is an assay component measured in the BSK_IMphg assay. It measures IL-8 antibody related to regulation of gene expression using ELISA technology.Data from the assay component BSK_IMphg_IL8 was analyzed at the endpoint, BSK_IMphg_IL8, in the positive analysis fitting direction relative to DMSO as the negative control and baseline of activity. Using a type of binding reporter, gain or loss-of-signal activity can be used to understand protein changes. […]
# (§1) The levels of cell surface (or secreted, indicated by the prefix "s") biomarker endpoints were measured by ELISA. Overt cytotoxicity to cells in confluent adherent cultures (all systems other than the BT system) was assessed by measuring total protein levels using sulforhodamine B (SRB) staining in parallel cultures at the time of biomarker measurements, indicated as SRB endpoints. For proliferation assays for adherent cell types, individual cell types are cultured at sub-confluence and relative cell numbers quantified by SRB staining at time points optimized for each system (48 h: 3C and CASM3C systems; 72 h: BT and HDF3CGF systems; 96 h: SAg system). […] Plates were read after 6 h.
# [2] = read-out: Intercellular Adhesion Molecule 1 (ICAM1), ICAM1 (gene 3383); experiment: BSK_BE3C_ICAM1: BioMAP Diversity Plus: BE3C Assay for Intercellular Adhesion Molecule 1 (ICAM1) Biomarker Activity (AID 2284278); details: primary human bronchial epithelial cells
# In short: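 Here, ICAM-1 levels on confluent human bronchial epithelial primary cells are read by ELISA at 24 h after chemical dosing. Parallel SRB staining (0.1% after 10% TCA fixation, 560 nm) checks cytotoxicity.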
# [3] = read-out: Interferon-inducible T-cell alpha chemoattractant (ITAC), CXCL11 (gene 6373); experiment: BSK_BE3C_ITAC: BioMAP Diversity Plus: BE3C Assay for Interferon-inducible T-cell alpha chemoattractant (ITAC) Biomarker Activity (AID 2284279); details: primary human bronchial epithelial cells
# In short: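 Steps: dose human bronchial epithelial cells with chemical; incubate 24 h; measure I-TAC by ELISA; fit endpoint in positive direction against DMSO control. Cytotoxicity was checked in parallel cultures by SRB staining at harvest.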
# [4] = read-out: Interleukin-8 (IL8), CXCL8 (gene 3576); experiment: BSK_BE3C_IL8: BioMAP Diversity Plus: BE3C Assay for Interleukin-8 (IL8) Biomarker Activity (AID 2284280); details: primary human bronchial epithelial cells
# In short: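 Dose human bronchial epithelial cells with chemical; incubate 24 h; quantify IL-8 by ELISA; fit response upward versus DMSO controls.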
# [5] = read-out: Epidermal growth factor receptor (EGFR), EGFR (gene 1956); experiment: BSK_BE3C_EGFR: BioMAP Diversity Plus: BE3C Assay for Epidermal growth factor receptor (EGFR) Biomarker Activity (AID 2284281); details: primary human bronchial epithelial cells
# In short: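 ELISA read-out of EGFR levels on human bronchial epithelial primary cells collected 24 h post-dosing. DMSO served as negative control and baseline for gain-of-signal fitting.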
# KRT18 (gene 3875) = experiment: BSK_BE3C_Keratin818: BioMAP Diversity Plus: BE3C Assay for Keratin 818 Biomarker Activity (AID 2284282); details: primary human bronchial epithelial cells
# In short: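 Keratin 8/18 levels, detected by ELISA, served as the endpoint after 24 h chemical exposure of primary human bronchial epithelial cells. Gain of signal relative to DMSO negative control defined activity.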
# [6] = read-out: Matrix Metallopeptidase 9 (MMP9), MMP9 (gene 4318); experiment: BSK_BE3C_MMP9: BioMAP Diversity Plus: BE3C Assay for Matrix Metallopeptidase 9 (MMP9) Biomarker Activity (AID 2284283); details: primary human bronchial epithelial cells
# In short: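 Cells were dosed, incubated 24 h, then assayed for MMP-9 by ELISA; activity was fitted upward against DMSO. The system used human lung primary bronchial epithelial cells, with SRB total-protein staining run alongside for cytotoxicity.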
# [7] = read-out: Plasminogen activator inhibitor-1 (PAI1), SERPINE1 (gene 5054); experiment: BSK_CASM3C_PAI1: BioMAP Diversity Plus: CASM3C Assay for Plasminogen activator inhibitor-1 (PAI1) Biomarker Activity (AID 2284284); details: primary human coronary artery smooth muscle cells;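 also: PAI-1 protein level measured by ELISA 24 h after dosing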
# [8] = read-out: Monocyte Chemoattractant Protein-1 (MCP1), CCL2 (gene 6347); experiment: BSK_hDFCGF_MCP1: BioMAP Diversity Plus: hDFCGF Assay for Monocyte Chemoattractant Protein-1 (MCP1) Biomarker Activity (AID 2284285); details: primary human foreskin fibroblasts
# Method: BSK_hDFCGF is a cell-based, multiplexed-readout assay that uses foreskin fibroblast, a human skin primary cell, with measurements taken at 24 hours after chemical dosing in a 96-well plate.BSK_hDFCGF_MCP1 is an assay component measured in the BSK_hDFCGF assay. It measures MCP-1 antibody related to regulation of gene expression using ELISA technology.Data from the assay component BSK_hDFCGF_MCP1 was analyzed at the endpoint, BSK_hDFCGF_MCP1, in the positive analysis fitting direction relative to DMSO as the negative control and baseline of activity. Using a type of binding reporter, gain or loss-of-signal activity can be used to understand protein changes. […]
# as §1
# [9] = read-out: Vascular cell adhesion molecule 1 (VCAM1), VCAM1 (gene 7412); experiment: BSK_IMphg_VCAM1: BioMAP Diversity Plus: IMphg Assay for Vascular cell adhesion molecule 1 (VCAM1) Biomarker Activity (AID 2284286); details: primary human endothelial cells with macrophages
# In short: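 ELISA read-out of VCAM-1 on venular endothelial cell/macrophage co-cultures at 24 h post-treatment, with DMSO as baseline and positive-direction fitting. Parallel sulforhodamine B total-protein staining (560 nm) served as the overt cytotoxicity measure.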
structure (smiles),measurement,setting,value
Cn1cnc([N+](=O)[O-])c1Sc1ncnc2nc[nH]c12,outcome,[1],inactive
same,outcome,[2],inactive
same,outcome,[3],inactive
same,outcome,[4],inactive
same,outcome,[5],inactive
same,outcome,KRT18 (gene 3875),inactive
same,outcome,[6],inactive
same,outcome,[7],inactive
same,outcome,[8],inactive
same,AC50,[9],9.14 µM (active)
same,outcome,[9],inactive
